# ± gives the standard deviation of the averaged measurements.
# T1: NXT1 1-140 NTF2 (domain begin residue: 1, domain end residue: 140), Q9UKK6
# T1 chain: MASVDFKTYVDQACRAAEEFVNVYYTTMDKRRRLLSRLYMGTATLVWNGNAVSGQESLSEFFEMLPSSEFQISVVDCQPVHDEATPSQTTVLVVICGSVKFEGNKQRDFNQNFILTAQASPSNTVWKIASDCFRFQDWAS
# T2: NUP98 730-880 Nucleoporin2 (domain begin residue: 730, domain end residue: 880), P52948
# T2 chain: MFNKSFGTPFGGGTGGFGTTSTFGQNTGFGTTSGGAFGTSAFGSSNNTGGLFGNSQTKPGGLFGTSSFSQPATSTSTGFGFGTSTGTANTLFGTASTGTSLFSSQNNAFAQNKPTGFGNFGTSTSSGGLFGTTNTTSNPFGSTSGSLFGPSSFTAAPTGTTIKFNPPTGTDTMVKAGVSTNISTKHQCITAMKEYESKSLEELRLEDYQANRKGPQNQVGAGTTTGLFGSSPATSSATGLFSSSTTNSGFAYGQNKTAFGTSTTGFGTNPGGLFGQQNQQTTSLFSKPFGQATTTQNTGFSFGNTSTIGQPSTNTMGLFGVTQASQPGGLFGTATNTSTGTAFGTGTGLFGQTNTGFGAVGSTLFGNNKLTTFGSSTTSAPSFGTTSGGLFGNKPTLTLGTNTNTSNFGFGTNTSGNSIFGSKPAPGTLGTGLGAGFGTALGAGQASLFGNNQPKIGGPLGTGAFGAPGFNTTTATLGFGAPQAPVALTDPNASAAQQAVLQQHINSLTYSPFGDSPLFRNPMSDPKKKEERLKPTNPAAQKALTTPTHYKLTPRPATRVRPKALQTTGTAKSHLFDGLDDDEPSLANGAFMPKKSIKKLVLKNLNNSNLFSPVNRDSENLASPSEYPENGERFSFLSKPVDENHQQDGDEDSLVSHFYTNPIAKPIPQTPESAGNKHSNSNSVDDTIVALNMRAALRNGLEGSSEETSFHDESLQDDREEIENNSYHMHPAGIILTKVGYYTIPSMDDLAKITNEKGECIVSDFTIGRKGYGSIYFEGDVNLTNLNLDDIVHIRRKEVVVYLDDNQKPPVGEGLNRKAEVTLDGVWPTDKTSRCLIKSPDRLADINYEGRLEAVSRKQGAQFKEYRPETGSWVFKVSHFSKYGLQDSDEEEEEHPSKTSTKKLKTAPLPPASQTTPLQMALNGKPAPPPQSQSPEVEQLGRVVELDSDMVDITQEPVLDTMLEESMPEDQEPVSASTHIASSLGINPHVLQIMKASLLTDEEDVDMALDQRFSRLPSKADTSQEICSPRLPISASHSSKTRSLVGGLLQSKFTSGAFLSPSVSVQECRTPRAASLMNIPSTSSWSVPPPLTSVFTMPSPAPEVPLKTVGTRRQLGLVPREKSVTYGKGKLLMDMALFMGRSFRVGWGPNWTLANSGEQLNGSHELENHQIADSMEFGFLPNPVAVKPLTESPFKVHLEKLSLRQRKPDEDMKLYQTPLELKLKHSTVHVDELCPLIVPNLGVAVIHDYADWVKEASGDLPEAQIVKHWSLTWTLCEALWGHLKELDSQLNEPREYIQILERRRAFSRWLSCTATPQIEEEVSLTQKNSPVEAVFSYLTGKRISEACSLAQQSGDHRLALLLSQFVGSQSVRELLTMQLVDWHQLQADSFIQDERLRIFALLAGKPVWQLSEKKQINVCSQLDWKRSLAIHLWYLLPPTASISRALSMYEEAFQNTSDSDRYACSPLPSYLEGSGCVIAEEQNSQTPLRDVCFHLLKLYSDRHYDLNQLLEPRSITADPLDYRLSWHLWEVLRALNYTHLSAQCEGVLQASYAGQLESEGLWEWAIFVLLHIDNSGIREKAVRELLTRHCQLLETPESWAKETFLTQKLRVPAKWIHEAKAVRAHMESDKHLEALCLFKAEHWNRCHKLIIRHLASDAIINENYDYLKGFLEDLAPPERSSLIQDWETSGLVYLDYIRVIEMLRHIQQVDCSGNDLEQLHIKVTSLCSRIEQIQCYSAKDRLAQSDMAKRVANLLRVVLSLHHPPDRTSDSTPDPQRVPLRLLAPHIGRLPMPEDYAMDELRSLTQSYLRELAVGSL
# What was measured:
# Experiment in all cases: phage ELISA signal ratio (GST-PRM binding over GST background); higher = stronger binding of peptide-phage to the PRM
# [1] = target: PABPC1 544-623 PABP (domain begin residue: 544, domain end residue: 623)
# Summary of the method: (§1)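 Each value is the phage ELISA signal on the glutathione S-transferase (GST)-domain fusion divided by the signal on GST alone. Human peptide recognition domains were expressed in 96-well plates, fused to the C-terminus of GST, and selected against an M13 phage library carrying randomized, cysteine-free, glycine-flanked hexadecapeptides on the gene-8 major coat protein. After five selection rounds, approximately 48 individual clones from rounds 4 and 5 were tested by phage ELISA, and positive clones were sequenced.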
# [2] = target: PAF1 165-376 Paf1 (domain begin residue: 165, domain end residue: 376), Q8N7H5
# Summary of the method: as §1
# [3] = target: PCMT1 1-227 PCMT (domain begin residue: 1, domain end residue: 227), P22061
# PCMT1 1-227 PCMT (domain begin residue: 1, domain end residue: 227), P22061, sequence (P22061 whole entry): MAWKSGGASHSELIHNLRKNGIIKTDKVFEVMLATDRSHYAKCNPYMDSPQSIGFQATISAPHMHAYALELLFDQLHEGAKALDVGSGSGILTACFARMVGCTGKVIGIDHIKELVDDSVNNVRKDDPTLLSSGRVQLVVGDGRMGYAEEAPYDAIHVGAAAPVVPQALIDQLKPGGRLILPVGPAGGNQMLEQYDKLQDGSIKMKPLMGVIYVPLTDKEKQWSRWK
# Summary of the method: as §1
# [4] = target: NXF1 565-619 TAP_C (domain begin residue: 565, domain end residue: 619)
# Summary of the method: as §1
# [5] = target: PDCD6 23-191 EF-hand_5+EF-hand_7 (domain begin residue: 23, domain end residue: 191), O75340
# PDCD6 23-191 EF-hand_5+EF-hand_7 (domain begin residue: 23, domain end residue: 191), O75340, sequence (O75340 whole entry): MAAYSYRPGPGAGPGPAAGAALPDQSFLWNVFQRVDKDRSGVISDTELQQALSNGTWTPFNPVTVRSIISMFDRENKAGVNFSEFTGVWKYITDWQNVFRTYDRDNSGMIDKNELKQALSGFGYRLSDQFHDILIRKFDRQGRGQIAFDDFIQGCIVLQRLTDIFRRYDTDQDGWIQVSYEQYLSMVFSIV
# Summary of the method: as §1
# [6] = target: NXF1 203-359 LRR_1 (domain begin residue: 203, domain end residue: 359)
# Summary of the method: as §1
# [7] = target: T1, NXT1 1-140 NTF2 (domain begin residue: …
# Summary of the method: as §1
# [8] = target: T2, NUP98 730-880 Nucleoporin2 (domain …
# Summary of the method: as §1
# [9] = target: PCNA 1-261 PCNA_N+PCNA_C (domain begin residue: 1, domain end residue: 261), P12004
# PCNA 1-261 PCNA_N+PCNA_C (domain begin residue: 1, domain end residue: 261), P12004, sequence (P12004 whole entry): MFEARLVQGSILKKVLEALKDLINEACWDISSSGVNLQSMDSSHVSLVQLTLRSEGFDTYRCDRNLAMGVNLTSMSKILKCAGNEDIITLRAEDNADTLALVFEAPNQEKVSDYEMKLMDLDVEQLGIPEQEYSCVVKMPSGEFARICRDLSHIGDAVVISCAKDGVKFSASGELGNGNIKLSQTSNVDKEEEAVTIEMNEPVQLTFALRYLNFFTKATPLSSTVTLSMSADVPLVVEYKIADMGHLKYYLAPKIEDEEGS
# Summary of the method: as §1
binder,measurement,setting,value
TIDWESVIKTYSPWLD,phage ELISA signal ratio,[1],29.8
WEQQWFEWTHIEGQDD,phage ELISA signal ratio,[2],2.51
HEFWALYDAMPMRSYV,phage ELISA signal ratio,[3],30.9
QVDMMSQLFMMADQWN,phage ELISA signal ratio,[2],4.55
EFINFTWMEAMGTPNS,phage ELISA signal ratio,[4],13.2
WAEWVFSDEDPPGHMV,phage ELISA signal ratio,[5],23
FENYWKGYQEVPLESR,phage ELISA signal ratio,[6],18.9
DIPFSFQWSTDMHPVS,phage ELISA signal ratio,[4],6.7
MYGWGPLLMEMNPWQW,phage ELISA signal ratio,[5],20.8
LQLEPYGWMDWTWQTA,phage ELISA signal ratio,[5],21.9
FEMLWREHMEKFDVEV,phage ELISA signal ratio,[6],28.4
QYNFLWEHLVQPRPAT,phage ELISA signal ratio,[7],16.1
VVQIEGFDFQWKPEWF,phage ELISA signal ratio,[4],13.2
SMEMMNFTWDPEWFIE,phage ELISA signal ratio,[4],12.9
YGWNQILLDESVFHMV,phage ELISA signal ratio,[5],26.9
SFLPVSYGWAPWLIET,phage ELISA signal ratio,[5],24.1
QQLADIPTYEWLQRNH,phage ELISA signal ratio,[1],27
WDFPGWSADQMPFSQS,phage ELISA signal ratio,[2],4.24
WFGWDAQMTEQEDELW,phage ELISA signal ratio,[8],5.91
IEVYSYMENMYDHPPV,phage ELISA signal ratio,[2],3.73
GARQTLITDWLMVSSD,phage ELISA signal ratio,[9],15.6
SHNWWHIIEAQEAMAW,phage ELISA signal ratio,[3],16
AQWPMDIGWAPWLLDV,phage ELISA signal ratio,[5],26.8
MPQFGWEEWVLDGIHF,phage ELISA signal ratio,[5],20.2
GDFGPDWFSFAWTEEM,phage ELISA signal ratio,[4],13.4
MDMPYGWMQWVSTEPV,phage ELISA signal ratio,[5],25.4
MAGPESLNFSWDYIMN,phage ELISA signal ratio,[4],13.4
EQKQTDSFYWIWQHLD,phage ELISA signal ratio,[7],3.56
QGWMPWDPQDLDWWVG,phage ELISA signal ratio,[8],7.31
LPGEYNMMEWRQAVMG,phage ELISA signal ratio,[1],3.49
FYMWQVIDAQAYVDWI,phage ELISA signal ratio,[3],4.8
PNFEDYWRTAEQWHQP,phage ELISA signal ratio,[6],25.4
KPVPSFWVDWHVQAMT,phage ELISA signal ratio,[1],20.9
LISGMNGWNYGWADWV,phage ELISA signal ratio,[5],25.8
EIEEFSFTWQPEWEVR,phage ELISA signal ratio,[4],8.54
GYGWEELPPIMTVAPD,phage ELISA signal ratio,[8],23.2
VDYGWVWESAYTPPMQ,phage ELISA signal ratio,[5],26.1
GIPYPDFNWENISTLV,phage ELISA signal ratio,[4],6.41
MWIYNEKWDMFLPYKL,phage ELISA signal ratio,[7],20.3
VFEPTLASYGWAHWAV,phage ELISA signal ratio,[5],25.1
LVGEMSRNVGWAAWVF,phage ELISA signal ratio,[5],18.1
FEELWLKHTAVSKTTE,phage ELISA signal ratio,[6],32.5
MDIWDEMALSINPYMY,phage ELISA signal ratio,[2],4.38
SELWDHWIEWNDVYQT,phage ELISA signal ratio,[2],3.06
FETLWARHAQGQTQVE,phage ELISA signal ratio,[6],22
MWEPELYDDFHEAVTY,phage ELISA signal ratio,[8],18.1
VHWDPYWFLEDNFSNL,phage ELISA signal ratio,[3],19.9
VSMTQSESYGWQPWVV,phage ELISA signal ratio,[5],27.1
VQMWSFEQIWVEHMMG,phage ELISA signal ratio,[6],20.1
WVGNNDWENEWPWVIL,phage ELISA signal ratio,[8],7.89
YPIEQFSFDIWDQMVE,phage ELISA signal ratio,[4],12
WAPWVFMDDAPFDSMV,phage ELISA signal ratio,[5],24.8
VNYGWTPEVTWWLHEA,phage ELISA signal ratio,[5],14.4
WAEWDASQPDWVPEYQ,phage ELISA signal ratio,[8],4.87
MSVEPYMPPYGWAEWV,phage ELISA signal ratio,[5],22.3
QQMLYGWGPMVQEMLV,phage ELISA signal ratio,[5],25.4
VFYGWQDWVVPGDWDV,phage ELISA signal ratio,[5],28 ± 2.8
